# Measurements: PubChem BioAssay
# Biological target: Streptavidin (Streptomyces avidinii) (UniProt P22629)
# Test: compounds binding control protein streptavidin – biophysical, small-molecule microarray, 635/667 nm fluorescence, artefact control for SMM compound annotation, primary screen (AID 1147);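 note: signal reflects streptavidin binding to arrayed compounds as a control protein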
# Details: higher = more signal
# Streptavidin (Streptomyces avidinii), sequence (P22629 whole entry, looked up): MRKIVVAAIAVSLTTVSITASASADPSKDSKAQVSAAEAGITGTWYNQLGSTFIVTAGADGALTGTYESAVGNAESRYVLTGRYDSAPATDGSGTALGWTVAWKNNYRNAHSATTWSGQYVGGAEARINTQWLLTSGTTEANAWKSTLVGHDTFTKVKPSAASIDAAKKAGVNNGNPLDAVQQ
row,Compound,composite z-score
1,O=C1O[C@H](c2ccccc2)[C@H](c2ccccc2)N2[C@H]1[C@@H](C(=O)NC[C@H](O)c1ccccc1)[C@]1(C(=O)Nc3ccccc31)[C@H]2c1ccc(OCCO)cc1,0.261
2,O=C1c2ccccc2[C@](Cc2ccccc2I)(C(=O)NC2CC2)[C@H](c2ccc(CO)cc2)N1C1CCCCC1,1.05
3,CC(=O)NCCCC[C@@H]1NC(=O)[C@@H]2C[C@H](C(=O)NCCCCCCNC(=O)CS)[C@H](c3cccc(OCCO)c3)N2C1=O,-0.088
4,COCCOC(=O)N1C(=O)[C@@]2(c3cc(C#CC4=CCCCC4)ccc31)[C@H](C(=O)N1CCc3cc(OC)c(OC)cc3C1)[C@H]1C(=O)O[C@H](c3ccccc3)[C@H](c3ccccc3)N1[C@@H]2c1ccc(OCCO)cc1,0.665
5,COCCOC(=O)N1C(=O)[C@@]2(c3cc(C#CC4=CCCCC4)ccc31)[C@H](C(=O)Nc1nc3ccccc3s1)[C@H]1C(=O)O[C@H](c3ccccc3)[C@H](c3ccccc3)N1[C@@H]2c1ccccc1OCCO,1.19
6,COc1ccc(C(O)C2C=CC3C(=O)N(c4ccccc4)C(=O)C3N2Nc2ccc(C(C)C)cc2)cc1OCc1ccccc1 (configuration not stated),1.89

# Test system: not listed separately
# Test: probe aInhba binding on compound microarray – biochemical, small-molecule microarray, 635/667 nm fluorescence, primary screen (AID 1148);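 note: score merges 667nm spot fluorescence with signal-to-noise for antibody binding to printed compounds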
# Details: higher = more signal
row,Compound,composite z-score
1,CN(C)C(=O)[C@]1(Cc2ccccc2N=[N+]=[N-])N=C(c2ccc(OCCCO)cc2)O[C@@H]1c1ccccc1,0.0928
2,CCCCCC1=C2CNC(CCC)(C(=O)OC)C=C2C(C)C1=O (configuration not stated),0.345
3,COCCOC(=O)N1C(=O)[C@@]2(c3cc(C#CCCO)ccc31)[C@H](C(=O)N1CCc3cc(OC)c(OC)cc3C1)[C@H]1C(=O)O[C@H](c3ccccc3)[C@H](c3ccccc3)N1[C@@H]2c1ccc(O)cc1,0.132
4,O=C(NCc1ccccc1)[C@@]1(Cc2ccccc2)N=C(c2ccc(OCCCO)cc2)O[C@H]1c1ccccc1,0.161
5,CC(C)c1ccc(NN2C(C(O)c3cc(C(F)(F)F)cc(C(F)(F)F)c3)C=CC3C(=O)N(c4ccccc4)C(=O)C32)cc1 (configuration not stated),0.0001
6,CN1C(=O)[C@]2(Cc3ccccc3)N=C(c3ccc(OCCCO)cc3)O[C@@H]2c2ccccc21,0.112
7,CC(C)(C)OC(=O)CC[C@]1(C(=O)NCC(O)CO)COC(c2ccc(OCCCO)cc2)=N1 (some centres not stated),-0.003
8,CCOC(=O)C[C@H]1[C@H](OC(=O)c2cc3ccccc3oc2=O)[C@@H](NC(=O)Cc2ccc(OC)cc2)c2cc(OCCCO)ccc2N1C(=O)c1ccccc1,0.0713
9,COc1ccc(CCNC(=O)[C@@]2(Sc3ccc(C)cc3)CC(=O)N(C3CCCCC3)[C@@H]2c2ccc(CO)cc2I)cc1,0.0391
10,COc1ccc(C(=O)O[C@H]2CC[C@]3(C)C4=C(CCC3C2(C)C)[C@]2(C)CC[C@H]([C@H](C)CCCC(C)C)[C@@]2(C)CC4)cc1 (some centres not stated),-0.103
11,CCOC(=O)C[C@H]1[C@H](OC(=O)Cc2ccc3c(c2)OCO3)[C@@H](NC(=O)c2ccc3ccccc3c2)c2cc(OCCCO)ccc2N1C(=O)c1ccccc1,0.0184
12,CCN(CC)c1ccc(N2CC=CC34O[C@@H]5/C=C\CCCOC(=O)C5[C@H]3C(=O)N(CCO)[C@@H]4C2=O)cc1 (some centres not stated),-0.219
13,C=CCNC(=O)[C@@H]1[C@H]2C(=O)O[C@H](c3ccccc3)[C@H](c3ccccc3)N2[C@H](c2ccccc2OCCO)[C@@]12C(=O)N(C(=O)OCCOC)c1ccc(C#CCNC(N)=O)cc12,0.115
14,O=C1C[C@]2(c3ccc([N+](=O)[O-])cc3)C(=O)N(CCN3CCOCC3)c3cc(CO)ccc3[C@H]2N1C1CCCCC1,-0.0021
15,CN1C(=O)C2C=CC(C(O)C3CC=CCC3)N(NC(=O)OC(C)(C)C)C2C1=O (configuration not stated),0.0301
16,COCCCNC(=O)C1N=C(c2ccc(OCCCO)cc2)N(c2ccccc2)O1 (configuration not stated),0.151
17,C=C(COC)/C(=C/C[C@H](OC(=O)c1ccncc1)c1ccc(OCCO)cc1)c1cnc2ccccc2c1,-0.0087
18,C=CC[C@@]1(C(=O)N(C)C)N=C(c2ccc(OCCCO)cc2)O[C@@H]1c1ccccc1N=[N+]=[N-],0.274
19,C=CCOC(=O)[C@H]1[C@@H]2C(=O)O[C@@H](c3ccccc3)[C@@H](c3ccccc3)N2[C@@H](c2ccc(OCCOC(=O)[C@@H]3C[C@@H]4C(=O)N[C@@H](CCCC[N+](C)(C)C)C(=O)N4[C@@H]3c3ccc(O)cc3)cc2)[C@]12C(=O)Nc1ccccc12,-0.0494
20,O=C1NC(=O)C2C1C=CC(C(O)c1cccc3ccccc13)N2Nc1ccccn1 (configuration not stated),0.185
21,COc1ccc(C(=O)Nc2cccc(CN3C(=O)[C@]4(O[C@H](CCO)[C@@H]([Si](C)(C)c5ccc(OC)cc5)[C@@H]4C)c4ccccc43)c2)cc1,-0.121
